# Peg3 prom inh – reduces Peg3 promoter-driven luciferase expression in HeLa; HeLa PEG-Prom luciferase reporter, luminescence, overnight; 360,000 compounds, 1.7% hits; inhibition, % at 20 µM; AID 588405;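 active means inhibition of at least 50% at 20 µM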
# PAX8 inh HTS – inhibitors of PAX8 transcriptional activity in RMG-I cells. RMG-I TPO-luciferase reporter, SteadyGlo, 24 h. inhibition, % at 12.6 µM. 360,000 compounds, 1.2% hits. AID 652154;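 active means mean replicate inhibition at least 60% with every replicate also reaching 60%; inconclusive means only one of the two criteria is met; inactive means mean below 60% and not all replicates reaching 60%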;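 further: luciferase light reporting Pax8 driven TPO promoter activity; plate controls were median of neutral control wells for no effect and mitoxantrone controls for full effect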
# Shn3 inh set2 – Schnurri-3 reporter inhibition in Clone20 osteoblasts; 360,000 compounds, 0.52% hits; AID 588674; inhibition, % at 12.5 µM; Clone20 osteoblast Shn3 3'UTR firefly luciferase, 24 h;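 active means mean inhibition of at least 75% with every replicate also reaching 75%; inconclusive means mean inhibition at least 75% but some replicate below; inactive means mean inhibition below 75%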;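 further: 0% = median of neutral control wells and 100% = pilot-screen positive control compound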
# LMP1 NFkB inh – inhibitors of Epstein-Barr LMP1-induced NF-kappaB reporter. inhibition, % at 12.5 µM. 350,000 compounds, 0.69% hits. LMP1-induced NF-kappaB luciferase reporter cells, luminescence. AID 504558; in the data active means inhibition above about 41%; inconclusive means no clear call, values can overlap the other calls;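 further: 0% = neutral control wells and 100% = reference inhibitor control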
# HIF-2a block – HIF-2a inhibition; 786-0 RCC cells HIF-2a reporter, luciferase luminescence, overnight; inhibition, % at 18.8 µM; 360,000 compounds, 0.72% hits; AID 624352;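 active means inhibition of the luminescence signal of 40% or more relative to plate controls, in a single-dose primary screen at 18.75 µM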
# MITF TRPM1 inh – MITF TRPM1 promoter inhibition in SK-MEL-5 cells; SK-MEL-5 TRPM1 promoter luciferase, 24 h; inhibition, % at 12.5 µM; 330,000 compounds, 0.83% hits;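 active means mean inhibition across replicates of 60% or more, whatever share of single replicates reaches that level; inconclusive means some that reach 60%, reason not given; inactive means mean inhibition across replicates below 60%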
# Active calls of the source: *; ? = inconclusive; / = not tested or not shown. Only some compounds are listed: those with a hit (about 2.8% of all), similar ones and a draw of the others.
SMILES,Peg3 prom inh,PAX8 inh HTS,Shn3 inh set2,LMP1 NFkB inh,HIF-2a block,MITF TRPM1 inh
COc1ccc(CN(C)C[C@H]2OCCCC[C@H](C)Oc3ccc(N(C)C)cc3C(=O)N([C@@H](C)CO)C[C@@H]2C)cc1,/,18,/,/,/,/
CCN(CC)CCNc1ccc(C)c2sc3ccc(O)cc3c(=O)c12,98*,40,30,38,10,85*
COc1ccccc1S(=O)(=O)N(C)C[C@@H]1OCc2ccccc2-c2c(n(C)c3ccccc23)C(=O)N([C@@H](C)CO)C[C@H]1C,/,69*,/,/,/,/
C[C@H](CO)N1C[C@H](C)[C@@H](CN(C)Cc2ccc(C(F)(F)F)cc2)OCCCC[C@H](C)Oc2ccc(NS(=O)(=O)c3ccc(Cl)cc3)cc2C1=O,/,99*,/,/,/,/
CC(=O)Nc1ccc(NC(=O)C2CC(=O)N(Cc3ccccc3)C2)cc1 (centres undefined),-2,12,15,10,21,-7
CCCCCC[N+](C)(C)CCSSCC[N+](C)(C)CCCCCC,-8,15,-6,-5,14,-2
Cc1ccc(-n2cc(CNCCc3cscn3)c(-c3ccc(F)cc3)n2)cc1,-23,-3,31,8,-136,46
CC1Cc2ccccc2N1C(=O)c1cc2sccc2n1Cc1ccc(F)cc1 (centres undefined),54*,/,16,-9,20,13
O=C(NC(=S)Nc1cc(-c2nc3ccccc3[nH]2)ccc1Cl)c1ccc2c(c1)OCO2,100*,-93,25,11,-275,55
N#C[C@H]1[C@H](c2ccccc2-c2ccccc2F)[C@@H](CO)N1C(=O)C1CCOCC1,/,-6,/,/,/,/
C[C@H](CO)N1C[C@H](C)[C@H](CN(C)S(=O)(=O)c2cccs2)Oc2ccc(NS(=O)(=O)c3cccs3)cc2C1=O,/,-10,/,/,/,/
OC[C@@H]1[C@@H](c2ccc(Cl)cc2)C(c2ccc(F)cc2)=NN1c1ccccc1,85*,3,22,-1,11,10
COC(=O)c1sccc1NC(=O)c1cccc(F)c1,19,17,9,-5,6,22
COc1ccc(OCCNC(=O)/C=C/c2ccc([N+](=O)[O-])cc2)cc1,1,107*,13,0,4,1
C[C@@H]1CN([C@@H](C)CO)C(=O)c2cc(NC(=O)Nc3ccc(C(F)(F)F)cc3)ccc2O[C@@H](C)CCCCO[C@H]1CN(C)Cc1ccc2c(c1)OCO2,/,83*,/,/,/,/
COC(=O)CSc1nc(N)c2c3c(sc2n1)C(c1ccccc1)SC(c1ccccc1)C3 (centres undefined),47,/,20,1,88*,47
C[C@@H]1CCCCO[C@@H](CN(C)S(=O)(=O)c2cn(C)cn2)[C@H](C)CN([C@@H](C)CO)C(=O)c2cc(NC(=O)Cc3ccccc3)ccc2O1,/,-10,/,/,/,/
CN(C(=O)C=Cc1ccco1)c1ccccc1,-18,/,-6,-10,-33,1
O=C(Nc1cc(F)ccc1F)N[C@@H]1C=C[C@H](CC(=O)N2CCc3ccccc3C2)O[C@@H]1CO,/,-2,/,/,/,/
CC(C)(C)c1ccc(CC(=O)N2CCC2(C)C(=O)Nc2cccc3ccccc23)cc1 (centres undefined),16,25,-18,/,20,/
COCC(=O)Nc1ccc2c(c1)C(=O)N(C)C[C@H](OC)[C@H](C)CN(Cc1ccccc1F)[C@@H](C)CO2,/,-12,/,/,/,/
CCN(CC)C(=O)[C@H]1C[C@H](CC(=O)NC/C=C(\C)CCC=C(C)C)C(=O)N2CCc3c([nH]c4cc(CCC(=O)N(C)C)ccc34)[C@]12C,5,/,90*,0,3,13
CC(C)NC(=O)N(C)C[C@@H]1Oc2cc(C#C[C@H](C)O)ccc2S(=O)(=O)N([C@H](C)CO)C[C@@H]1C,/,-17,/,/,/,/
COc1ccc(CNc2oc(COc3ccc(Cl)cc3)nc2C#N)cc1,26,/,-16,-2,3,-2
O=C(c1ccccn1)N1CC[C@@H]2[C@@H](CO)Nc3ccc(C#Cc4cccnc4)cc3[C@@H]21,/,10,/,/,/,/
SMILES,Peg3 prom inh,PAX8 inh HTS,Shn3 inh set2,LMP1 NFkB inh,HIF-2a block,MITF TRPM1 inh
Cc1ccc(-c2ccc(/C=N\NC(=O)c3cc4c(ccc5ccccc54)o3)o2)cc1[N+](=O)[O-],91*,/,13,-10,11,2
O=C(Cc1ccccc1)N/N=C/c1cc(Br)cc(Cl)c1O,53*,46,46,21,10,17
Cc1ccc(NC(=O)c2cc(C)n(-c3cccc(C)c3)c2C)cc1,-243,-163,-4,-62,-205,-21
O=C(C[C@@H]1C=C[C@@H](NS(=O)(=O)c2ccccc2)[C@@H](CO)O1)NCc1ccc(Cl)c(Cl)c1,/,-1,/,/,/,/
Cc1ccc(S(=O)(=O)N(C)C[C@H]2OCCCC[C@H](C)Oc3ccc(NS(=O)(=O)c4ccc(F)cc4)cc3C(=O)N([C@@H](C)CO)C[C@@H]2C)cc1,/,72*,/,/,/,/
C[C@H](CO)N1C[C@H](C)[C@H](CN(C)Cc2ccncc2)Oc2ccc(NS(=O)(=O)c3cccs3)cc2CC1=O,/,-5,/,/,/,/
CC[C@@]1(c2cccc(C)c2)C(=O)N(C(=O)OC)N1C(=O)OC,17,-20,-11,5,19,46
O=C(N[C@@H]1CC[C@H](CCn2cc(C3CC3)nn2)O[C@@H]1CO)c1cccnc1,/,1,/,/,/,/
CC(=O)N[C@@H]1CC[C@@H](CCNC(=O)C2CCCC2)O[C@H]1CO,/,-2,/,/,/,/
CCOc1ccc(-c2cc(CCCC(=O)NCCCOC)no2)cc1,4,/,14,13,32,27
CCCCC(=O)NC(c1cccc([N+](=O)[O-])c1)c1ccc2cccnc2c1O (centres undefined),58*,51,89*,50*,9,57
CC[N+](CC)(CC)CCOc1ccc(/C=C/c2ccccc2)cc1,10,96*,12,4,4,14
O=C1C=C(Nc2ccccc2)c2ccccc2C1=O,24,12,42,2,15,102*
O=C(NC(Cc1c[nH]c2ccccc12)C(=O)Nc1ccc(F)c([N+](=O)[O-])c1)c1cccs1 (centres undefined),6,26,15,50*,-11,-8
O=C(N[C@H]1CC[C@H](CCNS(=O)(=O)c2ccc(Cl)cc2)O[C@@H]1CO)c1cnccn1,/,-5,/,/,/,/
CN(C)CCNC(=O)C(=O)c1c(-c2ccccc2)cc2ccccn12,-6,-5,3,-2,4,3
O=C(N/N=C/c1c[nH]c2ccccc12)c1[nH]c2ccc(Br)cc2c1-c1ccccc1,20,94*,-45,7,31,?
Cc1ccc(NC(=O)c2ccc([N+](=O)[O-])o2)c(C)c1,13,54,60,-21,-1,23
COc1ccc(C(=O)COC(=O)CCS(=O)(=O)c2ccc(C)cc2)c(OC)c1,10,4,3,-2,21,0
CNC(=O)OCc1nc(SSC(C)(C)C)n(C)c1COC(=O)NC,94*,20,96*,13,-20,58

# From PubChem
